Results filed as inconclusive are left out. Entries that show only a call come without a potency. A number with no mark means an inactive call. Active and inactive are the calls of the source. Calls come from the whole dose curve; as a rule, active = well fitted cell-killing curve with a large enough effect in the repeat runs; inconclusive = weak or mixed curves, or effect the other way; inactive = no such curve, though single readings can be large or run the other way.
Potency is the fitted concentration of half-maximal effect.

This assay can be described thus: qHTS assay to identify small molecule agonists of the estrogen receptor alpha (ER-alpha) signaling pathway in the presence of an antagonist - cell viability counter screen (AID 1259386). Note: nearly all actives have a fitted effect of over 30% in size. To be noted: VM7Luc4E2 viability, CellTiter-Fluor fluorescence, 22 h; series mostly up to 92.4 µM. An excerpt:
National Center for Advancing Translational Sciences [NCATS]
NIH Chemical Genomics Center [NCGC]
U.S. Environmental Protection Agency [EPA]
National Institutes of Environmental Health Sciences [NIEHS]
National Toxicology Program [NTP]
U.S. Food and Drug Administration [FDA]
Estrogen receptor (ER), a member of nuclear hormone receptor plays an important role in development, metabolic homeostasis and reproduction. Two subtypes of ER, ER-alpha and ER-beta, have similar expression patterns with some uniqueness in both types. Endocrine disrupting chemicals (EDCs) and their interactions with steroid hormone receptors like ER causes disruption of normal endocrine function. Therefore, it is important to understand the effect of environmental chemicals in ER signaling pathway. For identifying ER agonists, VM7Luc4E2 cell line has been used in the current assay.
VM7Luc4E2 cell line (provided by Denison MS, University of California) endogenously expresses full-length ER-alpha and is stably transfected with a plasmid containing four estrogen responsive elements (ERE) upstream of a luciferase reporter gene. This current screening for measuring luciferase reporter gene activity using VM7Luc4E2 cells against Tox21 10K library collection is a confirmation study on agonist mode screening in presence of ER-antagonist (ICI-182,780) at 10.0nM final concentration. The cytotoxicity of the compounds was tested in parallel by measuring the cell viability using CellTiter-Fluor assay system (Promega, Madison, WI) in the same wells.
Tox21 Assay Protocol Summary:
VM7Luc4E2 cells were cultured in phenol red free assay medium containing 10% charcoal stripped FBS for 5 days prior to the assay. The cells were dispensed at 4,000 cells in 4uL of assay medium per well into white wall/solid-bottom 1536-well plates (Corning Life Sciences, Corning, NY) using a Multidrop Combi (Thermo Fisher Scientific Inc., Waltham, MA) dispenser. After the assay plates were incubated at 37C and 5% CO2 for 24hr, 1uL of 10.0nM (final concentration) ICI-182,780 or assay buffer was added using two separate tips of Flying Reagent Dispenser (FRD, Aurora Discovery, San Diego, CA). Then 23nL of compounds dissolved in DMSO at 15 concentrations and positive controls or DMSO only was transferred to the assay plates by a Pintool station (Wako, San Diego, CA). The assay plates were incubated at 37C and 5% CO2 for 22hr. After 21hr incubation at 37C, 1uL/well CellTiter-Fluor reagent (Promega Corporation, Madison, WI) was added to each well using FRD and after 1hr incubation at 37C and 5% CO2, the fluorescence signal was measured on ViewLux plate reader (PerkinElmer, Shelton, CT).
For the compound `Cc1cccc(Nc2ccccc2)c1`, the Potency result was “inactive”.
Take `CCN(CC)CCNC(=O)c1cc(Br)c(N)cc1OC`: the Potency entry is “inactive”.
Regarding `ClCCOCCOCCCl`, the Potency result is “inactive”.
In the case of `CC(CSC(=O)c1ccccc1)C(=O)N1C[C@@H](Sc2ccccc2)C[C@H]1C(=O)O` (stereo not given in full), the activity change, negative = cytotoxicity was 3.85% [at 19 µM].
As for `O[C@@H](COc1cccc2ncccc12)CN1CCN(C2c3ccccc3[C@@H]3[C@H](c4ccccc42)C3(F)F)CC1` (stereo not given in full), the Potency entry is “inactive”.
Take `CCN(CC)c1ccc2c(-c3ccccc3C(=O)O)c3ccc(=[N+](CC)CC)cc-3oc2c1`: the Potency is 6.11 µM (active).
Same read-out and setting: as for `C[Si](C)(CCCN)O[Si](C)(C)CCCN`, the entry is “inactive”; as for `CN(C)CCN(Cc1ccccc1)c1ccccn1`, “inactive”.
With `Nc1cccc(S(=O)(=O)c2cccc(N)c2)c1`, the Potency entry is “inactive”.
For `CN(C)CCCN1c2ccccc2Sc2ccccc21`, the Potency entry is “inactive”.
Consider `CC(C)C[C@H]1C(=O)N2CCC[C@H]2[C@]2(O)O[C@](NC(=O)[C@@H]3C=C4c5cccc6[nH]c(Br)c(c56)C[C@H]4N(C)C3)(C(C)C)C(=O)N12`, for which the Potency entry is “inactive”.
`CN(C)c1ccc(CCO)cc1`: the Potency result was “inactive”.
The same measure, in the same setting: as for `CCCCCCCCCCCC(=O)OC[C@@H](O)[C@H]1OC[C@H](OCCO)[C@H]1OCCO`, the entry is “inactive”.
On to `CN(C)CCOC(c1ccccc1)c1ccc(Br)cc1` (stereo not given), for which the Potency result was “inactive”.
Regarding `CN1C[C@H]2c3ccccc3Oc3ccc(Cl)cc3[C@@H]2C1`, the Potency entry is “inactive”.
In the case of `CCCCC(CC)COC(=O)CCCCCCCCC(=O)OCC(CC)CCCC` (stereo not given), the Potency entry is “inactive”.
As to `NCC(=O)O`, the activity change, negative = cytotoxicity is 6.54% [at 19 µM].
For `C/C=C/C(=O)CC`, the activity change, negative = cytotoxicity is 2.64% [at 19 µM].
Take `C=CC(=O)OCCOc1ccccc1`: the Potency result was “inactive”.
Take `Cc1oc(-c2ccccc2)nc1CCOc1cccc2c1ccn2CCC(=O)O`: the Potency was 19.3 µM (active).
The same measure, in the same setting: as for `C1CCCNCCC1`, the entry is “inactive”; as for `CC(C)(COC(=O)c1ccccc1)COC(=O)c1ccccc1`, “inactive”.
Still for that read-out and setting: next, `CC(=O)[O][Al]`: “inactive”.
Take `NC(N)=NCCC[C@H](N)C(=O)O`: the activity change, negative = cytotoxicity is 0.856% [at 8.39 µM].
On to `Nc1cccc([N+](=O)[O-])c1`, for which the Potency result is “inactive”.
As for `COC(C)OC`, the Potency result is “inactive”.
The same measure, in the same setting: as for `O=C(O)c1ccco1`, the entry is “inactive”; as for `CCCCCCOC(=O)NC(=N)c1ccc(NCc2nc3cc(C(=O)N(CCC(=O)OCC)c4ccccn4)ccc3n2C)cc1`, 26.6 µM (active); as for `Cc1nn(C)c(Oc2ccccc2)c1/C=N/OCc1ccc(C(=O)OC(C)(C)C)cc1`, 0.0863 µM (active).
Take `c1ccc(C(O[C@H]2CCCN(CCc3ccc4c(c3)OCO4)C2)c2ccccc2)cc1`: the Potency result was “inactive”.
With `OCCNCc1ccccc1`, the Potency result is “inactive”.
As for `Nc1ccc(S(=O)(=O)Nc2ccccc2)cc1`, the Potency result is “inactive”.
With `CC1=CCCC(C)(C)C12CCC(C)O2` (stereo not given), the Potency entry is “inactive”.
Take `CCO[Si](CCCCl)(OCC)OCC`: the Potency entry is “inactive”.
Still for that read-out and setting: as for `COc1cc2nc(N3CCN(C(=O)C4COc5ccccc5O4)CC3)nc(N)c2cc1OC` (stereo not given), the entry is “inactive”; as for `CCn1cc(C(=O)O)c(=O)c2cnc(N3CCNCC3)nc21`, “inactive”; as for `C#C[C@]1(O)CC[C@H]2[C@@H]3CCc4cc(OC5CCCC5)ccc4[C@H]3CC[C@@]21C`, “inactive”.
For the compound `CCOc1ccc(O)cc1`, the Potency entry is “inactive”.
Consider `C[C@@H]1C[C@H]2O[C@@]3(O[C@@H]2C(C)(C)O)[C@H](O)[C@@]2(C)[C@@H]4CC[C@H]5C(C)(C)[C@@H](O[C@@H]6OC[C@@H](O)[C@H](O)[C@H]6O)CC[C@@]56C[C@@]46CC[C@]2(C)[C@@H]13`, for which the Potency result was “inactive”.
For the compound `NS(=O)(=O)c1ccc(N2CCCCS2(=O)=O)cc1`, the Potency entry was “inactive”.
